Growth data for 19 compounds are collected here from PubChem BioAssay (NCI).

Compounds without any hit were thinned out: in the full panel of roughly 83,000, 20% have a hit.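 Plates (96-well) were seeded with cells, treated with compound at one concentration, and incubated for 48 hours before percent growth was determined.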 A number with no mark means an inactive call. Active and inactive are the calls of the source. How the source made its calls: active means growth percent below 10; inactive means the rest.

Among the test systems are T-47D breast; BT-549 breast; MDA-MB-435 melanoma; SW-620 colon; MCF7 breast; HCT-116 colon; HCC-2998 colon; KM12 colon.
What all share (experiment): NCI-60 one-dose screen, 48 h (100 = growth as untreated, 0 = no growth, -100 = all killed)
Settings in all cases: 10 µM unless noted

`O=c1n(CC2CO2)c(=O)n(CC2CO2)n1CC1CO1` (centres undefined): the growth with T-47D breast is 52.4%; in the experiment on BT-549 breast, 54.4%; with MDA-MB-435 melanoma, 90.4%; in the experiment on SW-620 colon it was 66.3%; in the experiment on MCF7 breast, 31%; with HCT-116 colon, 57.7%. Besides, the growth with HCC-2998 colon is 75.2%.

Turning to `O=C1NC(=O)C(c2ccccc2)O1` (centres undefined), the growth in the experiment with T-47D breast was 83.8%; in the experiment with BT-549 breast, 99.6%; in the experiment with MDA-MB-435 melanoma it was 104%; in the experiment on SW-620 colon, 111%; with MCF7 breast, 105%; in the experiment with HCT-116 colon, 98.1%. In addition, the values for the growth in the experiment on HCC-2998 colon and with KM12 colon were 105% and 112%, respectively.

With `Cc1ccc(C)c(CN(C)C)c1O`, the growth with T-47D breast is 120%; in the experiment with BT-549 breast, 99.2%; in the experiment on MDA-MB-435 melanoma, 109%; in the experiment with SW-620 colon, 97.1%; with MCF7 breast, 102%; in the experiment on HCT-116 colon, 112%. For the same compound, the results for the growth in the experiment with HCC-2998 colon and with KM12 colon were 102% and 97.4%, respectively.

For `O=C1C=Cc2ccccc2/C1=C/c1[nH]c(=O)[nH]c1O`, the growth in the experiment with T-47D breast was 39.6%; with BT-549 breast it was 20.6%; in the experiment on MDA-MB-435 melanoma, -6.05% (active); in the experiment with SW-620 colon, 22%; in the experiment on MCF7 breast it was 12.9%; in the experiment on HCT-116 colon it was 17.2%. For the same compound, in the experiment on HCC-2998 colon, the growth is 54.1%.

Take `CCOC(=O)c1c(C)[nH]c(C)c1C=O`: the growth in the experiment with T-47D breast was 82%; with BT-549 breast, 95.8%; in the experiment with MDA-MB-435 melanoma, 105%; with SW-620 colon, 97.9%; with MCF7 breast, 89.1%; in the experiment with HCT-116 colon, 101%. Besides, the growth in the experiment with HCC-2998 colon is 92.9%.

Consider `OC(CBr)CCBr` (centres undefined), for which the growth was 93.6% with T-47D breast; 124% in the experiment on BT-549 breast; 97.2% in the experiment on MDA-MB-435 melanoma; 104% in the experiment on SW-620 colon; 86.6% in the experiment with MCF7 breast; 104% in the experiment on HCT-116 colon. In addition, the growth with HCC-2998 colon is 111%; in the experiment with KM12 colon, 113%.

With `C1=NCCc2ccccc21`, the growth with T-47D breast was 86%; in the experiment on BT-549 breast, 106%; with MDA-MB-435 melanoma, 111%; in the experiment with SW-620 colon, 98.5%; in the experiment with MCF7 breast it was 90.3%; in the experiment with HCT-116 colon, 89.7%. For the same compound, the growth in the experiment on HCC-2998 colon was 112%; with KM12 colon, 110%.

For `CC(C)N(CCCC#N)C(C)C`, the growth was 94.2% with T-47D breast; 112% with BT-549 breast; 103% with MDA-MB-435 melanoma; 99.2% in the experiment on SW-620 colon; 83.7% with MCF7 breast; 98.8% in the experiment on HCT-116 colon. Besides, the growth in the experiment with HCC-2998 colon was 106%; in the experiment on KM12 colon, 105%.

`CCNc1ncnc2[nH]ncc12`: the growth with T-47D breast is 103%; in the experiment on BT-549 breast, 84.3%; with MDA-MB-435 melanoma, 102%; with SW-620 colon, 99.2%; in the experiment on MCF7 breast, 93.3%; in the experiment on HCT-116 colon it was 105%. The growth in the experiment with HCC-2998 colon is 106%.

Take `CCCCCC/C=C\CCCCCCCCCc1cc(O)cc(OC)c1O`: the growth in the experiment with T-47D breast is -61.8% (active); in the experiment with BT-549 breast it was 3.38% (active); in the experiment on MDA-MB-435 melanoma, 13.3%; with SW-620 colon, 14.9%; in the experiment with MCF7 breast, 6.81% (active); in the experiment on HCT-116 colon it was 5.45% (active). Further, the figures for the growth in the experiment with HCC-2998 colon and in the experiment on KM12 colon were 35.7% and 12.5%, respectively.

Turning to `CCCCCCCCCCCCCCCCCC(=O)NCCNC(=O)CCCCCCCCCCCCCCCCC`, the growth is 78.6% in the experiment on T-47D breast; 105% with BT-549 breast; 94.2% with MDA-MB-435 melanoma; 102% with SW-620 colon; 71.6% in the experiment with MCF7 breast; 70.2% in the experiment on HCT-116 colon. Besides, the results for the growth with HCC-2998 colon and in the experiment on KM12 colon were 82.1% and 96.4%, respectively.

On to `O=C(OCc1ccccc1)n1nnc2ccccc21`, for which the growth in the experiment with T-47D breast was 106%; with BT-549 breast, 100%; in the experiment on MDA-MB-435 melanoma, 101%; with SW-620 colon it was 107%; in the experiment with MCF7 breast it was 97.3%; with HCT-116 colon, 98.1%. Moreover, the results for the growth with HCC-2998 colon and in the experiment on KM12 colon were 103% and 107%, respectively.

`CCOC(=O)c1c[nH][nH]c1=O`: the growth in the experiment with T-47D breast was 103%; in the experiment with BT-549 breast, 106%; in the experiment with MDA-MB-435 melanoma it was 104%; in the experiment with SW-620 colon it was 104%; with MCF7 breast it was 92.4%; in the experiment on HCT-116 colon, 102%. Moreover, in the experiment on HCC-2998 colon, the growth is 98.5%.

As to `Cc1cccc2ccccc12`, the growth in the experiment on T-47D breast is 109%; in the experiment on BT-549 breast, 99.6%; in the experiment with MDA-MB-435 melanoma it was 104%; in the experiment on SW-620 colon, 102%; in the experiment on MCF7 breast it was 84.1%; with HCT-116 colon it was 95.8%. In addition, the growth in the experiment with HCC-2998 colon was 99.8%.

As to `Cc1c(-c2ccc(C3CCCCC3)cc2)nc2ccc(F)cc2c1C(=O)O`, the growth is 66.1% in the experiment with T-47D breast; 65.2% with BT-549 breast; 34.5% with MDA-MB-435 melanoma; 30.6% in the experiment with SW-620 colon; 27% in the experiment with MCF7 breast; 24.8% in the experiment on HCT-116 colon. Further, the growth in the experiment on HCC-2998 colon was 49.9%.

Turning to `COc1ccc2c(ccc[n+]2C)c1`, the growth in the experiment with T-47D breast was 102%; with BT-549 breast it was 113%; in the experiment with MDA-MB-435 melanoma, 110%; with SW-620 colon, 101%; with MCF7 breast, 96.1%; in the experiment with HCT-116 colon, 99.8%. For the same compound, the results for the growth with HCC-2998 colon and with KM12 colon were 104% and 90.6%, respectively.

On to `O=CNCCc1ccccc1`, for which the growth was 101% in the experiment on T-47D breast; 96.5% with BT-549 breast; 102% with MDA-MB-435 melanoma; 113% with SW-620 colon; 95.3% with MCF7 breast; 102% in the experiment on HCT-116 colon. Besides, the figures for the growth in the experiment with HCC-2998 colon and in the experiment on KM12 colon were 122% and 131%, respectively.

Regarding `COC(=O)C1=C(C)C(=O)CC1`, the growth is 127% with T-47D breast; 114% in the experiment with BT-549 breast; 121% in the experiment on MDA-MB-435 melanoma; 106% with SW-620 colon; 97.4% in the experiment with MCF7 breast; 103% in the experiment on HCT-116 colon. Moreover, the values for the growth with HCC-2998 colon and in the experiment with KM12 colon were 116% and 121%, respectively.

`C=CC(C)C(C)(C)O` (centres undefined): the growth with T-47D breast is 89.2%; in the experiment on BT-549 breast, 97.3%; in the experiment with MDA-MB-435 melanoma it was 102%; with SW-620 colon it was 101%; in the experiment on MCF7 breast, 101%; in the experiment with HCT-116 colon it was 93.9%. The growth in the experiment with HCC-2998 colon was 106%.
